Here are results for 22 compounds from PubChem BioAssay.

Activity calls are given as the source filed them. The rule behind the calls is not given here.

The target of the test is Pantothenate synthetase (Mycobacterium tuberculosis (strain ATCC 25618 / H37Rv)) (UniProt P9WIL5). Briefly: Recombinant Mtb pantothenate synthetase (PanC) inhibitors, coupled enzyme, confirmatory (AID 375).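 Note: 0% = full reaction with vehicle and 100% = no enzyme background.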 The note with it: coupled enzyme assay; at 10 µM, active compounds read high.
Pantothenate synthetase (Mycobacterium tuberculosis (strain ATCC 25618 / H37Rv)), sequence (P9WIL5 whole entry, looked up): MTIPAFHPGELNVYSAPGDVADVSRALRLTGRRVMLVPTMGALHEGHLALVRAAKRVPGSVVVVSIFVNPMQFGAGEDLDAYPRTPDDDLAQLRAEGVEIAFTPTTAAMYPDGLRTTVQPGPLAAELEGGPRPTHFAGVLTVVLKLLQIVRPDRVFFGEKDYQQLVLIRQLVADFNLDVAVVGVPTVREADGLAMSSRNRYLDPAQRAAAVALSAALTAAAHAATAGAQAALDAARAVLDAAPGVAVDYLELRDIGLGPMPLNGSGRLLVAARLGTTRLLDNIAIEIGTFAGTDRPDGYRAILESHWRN
For `CCOC(=O)c1ccc(NC(=O)c2ccc(NS(C)(=O)=O)cc2)cc1`, the inhibition was 0% (inactive).

On to `CC(=O)Nc1cccc(Oc2nc(C)cc(C)c2C#N)c1`, for which the inhibition is 1% (inactive).

With `O=C(Nc1cnn(C23CC4CC(CC(C4)C2)C3)c1)c1cnn2c(C(F)(F)F)cc(-c3ccco3)nc12`, the inhibition was 0% (inactive).

`CCOC(=O)C1CCN(C(=O)C2(NC(=O)Nc3ccccc3Cl)CCCCC2)CC1`: the inhibition is 0% (inactive).

Regarding `Cc1cc(C)n2nc(S(=O)(=O)N(C)Cc3ccccc3)nc2n1`, the inhibition was 0% (inactive).

`CC1Cc2nc(SCC(N)=O)n(Cc3ccccc3)c(=O)c2S1` (configuration not stated): the inhibition is 0% (inactive).

In the case of `CCOC(=O)CC(=O)CSc1nc(-c2cccnc2)ccc1C#N`, the inhibition is 0% (inactive).

In the case of `O=C(NCCCN1CCCC1=O)c1ccc2c(=O)n(Cc3ccco3)c(=S)[nH]c2c1`, the inhibition was 0% (inactive).

As for `CCN1C(=O)c2cccc3c(NC(=O)c4ccc(S(=O)(=O)N(C)C)cc4)ccc1c23`, the inhibition is 1% (inactive).

For `O=C(Cn1cnc2c(nnn2-c2ccc(F)cc2)c1=O)NCc1ccco1`, the inhibition is 0% (inactive).

For the compound `Cc1nc2ccccc2c2c1C(=O)N(CCC1=CCCCC1)C2=O`, the inhibition is 9% (inactive).

Take `CN(C)CCCN1c2ccccc2Sc2ccccc21`: the inhibition is 0% (inactive).

`O=C(NC1CCCC1)C(c1cccs1)N(Cc1ccco1)C(=O)Cn1nnc(-c2cccs2)n1` (configuration not stated): the inhibition is 0% (inactive).

Take `COc1cc(OC)cc(-n2nnnc2SCC(=O)N2CCCC2)c1`: the inhibition was 0% (inactive).

Regarding `COc1cc(NC(=O)CN(c2cc(C)cc(C)c2)S(=O)(=O)c2c(C)noc2C)cc(OC)c1`, the inhibition is 0% (inactive).

As for `O=C(Nc1ccc(OC(=O)c2ccco2)cc1)c1ccco1`, the inhibition is 7% (inactive).

For the compound `CCOC(=O)Cc1nnc(NC(=O)CSc2nnc3c4ccccc4n(C(C)C)c3n2)s1`, the inhibition is 1% (inactive).

Turning to `CCC(C)(C)n1nnnc1C(c1cc2cc(C)ccc2[nH]c1=O)N1CCCC1` (configuration not stated), the inhibition was 8% (inactive).

For the compound `CC1(C)S[C@@H]2[C@H](NC(=O)[C@H](C(=O)O)c3ccsc3)C(=O)N2[C@H]1C(=O)O`, the inhibition was 5% (inactive).

With `CC1CCN(c2nc3c(c(=O)n(C)c(=O)n3C)n2Cc2ccccc2)CC1`, the inhibition was 0% (inactive).

In the case of `CC(=O)Nc1cc(NC(C)=O)cc(C(=O)OCC(=O)N2CC(C)OC(C)C2)c1` (configuration not stated), the inhibition was 2% (inactive).

On to `CCOC(=O)c1cc2sccc2n1Cc1ccccc1`, for which the inhibition was 1% (inactive).
